Each structure is given as a SMILES string. Active and inactive are the calls of the source.

Assay [1] relates to Plasmodium falciparum Sir2 (PF13_0152, Sir2A). Put plainly: pfSir2 binders on small-molecule microarrays, primary screen, biochemical, small-molecule microarray, 635 nm fluorescence (AID 1098).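 Also: score merges spot fluorescence intensity with its signal-to-noise ratio.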 The note with it: small-molecule microarray binding, fluorescence 635 nm; higher = more signal.
Assay [2] can be described thus: small-molecule microarray binders of probe aDKK1, primary screen, biochemical, biotinylated probe, 635/667 nm fluorescence (AID 1099).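 Also: score merges 667nm spot fluorescence with signal to noise across triplicate slides.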 The note with it: higher = more signal.
Assay [3] is described as follows: small-molecule microarray binders of probe aCHRDL2, primary screen, biochemical, biotinylated probe, 635/667 nm fluorescence (AID 1100). The settings on record: higher = more signal.
A short description of assay [4]: splicing luciferase reporter signal modulators, primary screen, spliceosome inhibition project, cell-based, HEK293, splice +/- reporter (AID 1101).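 Also: HEK293 cells carrying a splicing-competent luciferase reporter gene; test concentration not given here.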 The settings on record: luminescence, 24 h, higher = more signal, called active from +8 up or from −8 down. In general terms: A reporter such as luciferase makes a cellular process visible.
The target of assay [5] is Fibroblast growth factor 10 (Homo sapiens) (UniProt O15520). Put plainly: FGF10 binders on small-molecule microarrays, primary screen, biochemical, small-molecule microarray, 635 nm fluorescence (AID 1102). The settings on record: FGF10 binding, fluorescence 635 nm, higher = more signal.
Chain of Fibroblast growth factor 10 (Homo sapiens) (O15520 whole entry, looked up): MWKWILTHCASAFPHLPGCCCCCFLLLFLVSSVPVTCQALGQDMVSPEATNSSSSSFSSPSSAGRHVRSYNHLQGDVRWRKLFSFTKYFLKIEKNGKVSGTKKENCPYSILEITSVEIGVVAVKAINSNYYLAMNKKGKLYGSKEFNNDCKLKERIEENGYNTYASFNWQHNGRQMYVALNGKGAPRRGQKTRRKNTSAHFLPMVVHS
For assay [6], the system named is glycogen synthase kinase-3 (GSK3A per assay name; protocol says GSK3B). Put plainly: GSK3 binders on small-molecule microarrays, primary screen, biochemical, small-molecule microarray, 635 nm fluorescence, GSK3A (AID 1103). Also: the record names both GSK3A and GSK3B. The settings on record: small-molecule microarray binding, fluorescence 635 nm; higher = more signal.
The target in assay [7] is Epidermal growth factor receptor (Homo sapiens) (UniProt P00533). The assay is described as follows: EGFR binders on small-molecule microarrays, primary screen, biochemical, small-molecule microarray, 635 nm fluorescence (AID 1104).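 Also: score merges 667 nm emission intensity with spot signal to noise over triplicate slides.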 The settings on record: EGFR binding, higher = more signal.
Chain of Epidermal growth factor receptor (Homo sapiens) (P00533 whole entry, looked up): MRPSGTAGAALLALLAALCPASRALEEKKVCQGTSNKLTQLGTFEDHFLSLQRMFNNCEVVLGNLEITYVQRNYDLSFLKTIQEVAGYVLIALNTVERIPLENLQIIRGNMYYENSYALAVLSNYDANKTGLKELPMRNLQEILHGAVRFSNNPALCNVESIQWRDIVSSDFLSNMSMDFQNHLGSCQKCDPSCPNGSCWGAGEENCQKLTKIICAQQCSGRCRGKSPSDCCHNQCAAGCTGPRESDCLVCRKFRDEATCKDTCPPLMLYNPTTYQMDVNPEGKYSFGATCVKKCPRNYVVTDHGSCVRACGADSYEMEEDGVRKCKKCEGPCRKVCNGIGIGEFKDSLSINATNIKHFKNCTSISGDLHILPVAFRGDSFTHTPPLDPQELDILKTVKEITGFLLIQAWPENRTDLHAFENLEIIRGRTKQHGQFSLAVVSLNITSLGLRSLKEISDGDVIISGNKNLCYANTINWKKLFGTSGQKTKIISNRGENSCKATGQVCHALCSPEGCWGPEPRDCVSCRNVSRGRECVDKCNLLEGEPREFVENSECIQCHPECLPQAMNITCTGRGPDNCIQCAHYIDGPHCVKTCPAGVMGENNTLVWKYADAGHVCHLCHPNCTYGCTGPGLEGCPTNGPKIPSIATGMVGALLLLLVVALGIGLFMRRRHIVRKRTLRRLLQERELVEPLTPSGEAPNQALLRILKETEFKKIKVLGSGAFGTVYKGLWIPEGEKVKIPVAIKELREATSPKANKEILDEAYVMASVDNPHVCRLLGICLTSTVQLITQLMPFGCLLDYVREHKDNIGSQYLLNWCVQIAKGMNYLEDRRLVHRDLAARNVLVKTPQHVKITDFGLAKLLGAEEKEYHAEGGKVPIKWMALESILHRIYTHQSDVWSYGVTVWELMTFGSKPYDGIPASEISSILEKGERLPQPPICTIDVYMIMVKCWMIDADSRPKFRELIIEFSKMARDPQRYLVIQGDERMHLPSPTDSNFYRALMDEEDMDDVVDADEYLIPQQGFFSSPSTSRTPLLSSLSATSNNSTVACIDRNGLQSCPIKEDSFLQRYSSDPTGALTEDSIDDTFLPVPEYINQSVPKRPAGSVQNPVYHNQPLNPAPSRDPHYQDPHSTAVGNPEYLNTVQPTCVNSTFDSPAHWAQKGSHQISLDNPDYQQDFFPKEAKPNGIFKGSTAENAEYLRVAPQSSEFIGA
Assay [8] deals with Follistatin-related protein 3 (Homo sapiens) (UniProt O95633). Put plainly: FSTL3 binders on small-molecule microarrays, primary screen, biochemical, small-molecule microarray, 635 nm fluorescence (AID 1105).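 Also: score merges emission near 667 nm and signal to noise per printed spot across three slides.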 The note with it: FSTL3 binding, higher = more signal.
Chain of Follistatin-related protein 3 (Homo sapiens) (O95633 whole entry, looked up): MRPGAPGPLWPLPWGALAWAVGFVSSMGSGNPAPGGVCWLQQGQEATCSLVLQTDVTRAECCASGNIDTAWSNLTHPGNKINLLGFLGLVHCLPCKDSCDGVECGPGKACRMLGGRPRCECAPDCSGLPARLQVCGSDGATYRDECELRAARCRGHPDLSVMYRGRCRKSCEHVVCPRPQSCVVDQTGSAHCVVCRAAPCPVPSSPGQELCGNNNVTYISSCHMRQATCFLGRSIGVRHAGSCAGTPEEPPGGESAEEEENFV
In assay [9] the target is Dickkopf-related protein 1 (Homo sapiens) (UniProt O94907). Put plainly: DKK1 binders on small-molecule microarrays, primary screen, biochemical, small-molecule microarray, 635 nm fluorescence scan (AID 1106).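 Also: score merges emission near 667 nm with signal to noise over three replicate slides.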 The settings on record: DKK1 binding, higher = more signal.
Chain of Dickkopf-related protein 1 (Homo sapiens) (O94907 whole entry, looked up): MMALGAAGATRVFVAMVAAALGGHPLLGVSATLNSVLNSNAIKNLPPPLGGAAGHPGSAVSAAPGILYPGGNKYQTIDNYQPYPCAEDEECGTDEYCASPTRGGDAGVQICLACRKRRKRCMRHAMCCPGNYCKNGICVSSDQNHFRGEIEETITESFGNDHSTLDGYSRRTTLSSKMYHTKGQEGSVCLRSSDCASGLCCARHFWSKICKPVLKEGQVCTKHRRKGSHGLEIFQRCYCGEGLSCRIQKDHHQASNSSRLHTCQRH
Assay [10] has as its system Inhibin beta A chain (activin A). Put plainly: INHBA (activin A) binders on microarrays, primary screen, biochemical, small-molecule microarray, 635 nm fluorescence scan (AID 1107).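 Also: mouse activin A protein probed at 4.33 µg/mL on printed slides; score merges bound-protein fluorescence near 667 nm with spot signal-to-noise.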 The settings on record: small-molecule microarray binding, higher = more signal.
Assay [11] has as its system Human papillomavirus type 1a protein E7 (residues 44-93). The assay is described as follows: HPV1a E7 fragment binders on microarrays, primary screen, biochemical, small-molecule microarray, residues 44-93, 635 nm fluorescence (AID 1108).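 Also: E7 fragment applied at 1 µg/mL in TBST for 1 h at 4 C; score combines spot fluorescence with its signal to noise ratio.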 The note with it: small-molecule microarray binding, fluorescence 635 nm; higher = more signal.
Assay [12] in a line: modulators of HCV replicon luciferase signal, primary screen, HCV replication inhibitor project, Huh7 cells, luciferase reporter (AID 1109).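 Also: huh7 hepatoma cells harbouring a luciferase neomycin HCV replicon reporter; luciferase luminescence as measure of HCV replicon replication; test concentration not given here.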 The note with it: 48 h, higher = more signal. (In general: In antiviral work, replicon cells carry a viral genome segment that copies itself.)
In assay [13] the target is Left-right determination factor 2 (Homo sapiens) (UniProt O00292). The assay is described as follows: LEFTY2 binders on small-molecule microarrays, primary screen, biochemical, small-molecule microarray, 635 nm fluorescence scan (AID 1110). The settings on record: LEFTY2 binding, higher = more signal.
Chain of Left-right determination factor 2 (Homo sapiens) (O00292 whole entry, looked up): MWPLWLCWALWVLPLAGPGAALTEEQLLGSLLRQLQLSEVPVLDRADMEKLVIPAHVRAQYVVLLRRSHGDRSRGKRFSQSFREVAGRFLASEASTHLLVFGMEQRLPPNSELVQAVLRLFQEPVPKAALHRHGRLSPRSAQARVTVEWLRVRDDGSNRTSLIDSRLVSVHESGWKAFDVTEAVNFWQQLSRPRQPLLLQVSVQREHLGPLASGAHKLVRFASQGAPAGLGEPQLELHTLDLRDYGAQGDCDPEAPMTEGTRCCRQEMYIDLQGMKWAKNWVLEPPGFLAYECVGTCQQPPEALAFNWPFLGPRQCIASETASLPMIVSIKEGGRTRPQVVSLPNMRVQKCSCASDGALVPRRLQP
Assay [14] deals with Calmodulin-1 (Homo sapiens) (UniProt P0DP23). The assay is described as follows: CALM1 binders on microarrays, EGTA buffer, profiling panel, biochemical, small-molecule microarray, Cy5-labelled CALM1 (AID 1111).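 Also: labelled calmodulin applied in Tris saline Tween buffer holding calcium plus EGTA and DTT.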 The settings on record: Cy5-CALM1 binding fluorescence, higher = more signal.
Assay [15] shares this target. The assay is described as follows: calcium-bound CALM1 binders on microarrays, profiling panel, artefact control for SMM control-protein annotation, biochemical, small-molecule microarray, Cy5-labelled CALM1, plus calcium (AID 1112).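 Also: score merges spot fluorescence with signal to noise from triplicate slides.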 The note with it: Cy5-CALM1 binding fluorescence, higher = more signal.
Assay [16] can be described thus: small-molecule microarray binders of probe aWnt5a, primary screen, biochemical, biotinylated probe, 635/667 nm fluorescence (AID 1113).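 Also: score merges 667 nm fluorescence intensity with signal-to-noise per printed feature.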 The note with it: higher = more signal.
Assay [17] is described as follows: small-molecule microarray binders of probe aShh, primary screen, biochemical, biotinylated probe, 635/667 nm fluorescence (AID 1114).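 Also: probe is biotin-labelled aShh protein from a stem cell growth factor screen; measures binding of labelled protein to compounds printed on the slide; score merges feature fluorescence at 667 nm with signal-to-noise.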 The settings on record: higher = more signal.
The nature of assay [18]: small-molecule microarray binders of probe aNog, primary screen, biochemical, biotinylated probe, 635/667 nm fluorescence (AID 1115).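 Also: probe is biotinylated aNog protein used at 0.15 µg/mL for 1 h at 4 C; z-score combines 667 nm fluorescence of each spot with its signal to noise.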 The settings on record: higher = more signal.
In assay [19] the target is Torsin-1A-interacting protein 1 (Homo sapiens) (UniProt Q5JTV8). Put plainly: LAP1 binders from COS7 cell lysate, primary screen, small-molecule microarray, 635/667 nm fluorescence (AID 1116). The settings on record: COS7-hLAP1 lysate binding, 635 nm fluorescence, higher = more signal.
Chain of Torsin-1A-interacting protein 1 (Homo sapiens) (Q5JTV8 whole entry, looked up): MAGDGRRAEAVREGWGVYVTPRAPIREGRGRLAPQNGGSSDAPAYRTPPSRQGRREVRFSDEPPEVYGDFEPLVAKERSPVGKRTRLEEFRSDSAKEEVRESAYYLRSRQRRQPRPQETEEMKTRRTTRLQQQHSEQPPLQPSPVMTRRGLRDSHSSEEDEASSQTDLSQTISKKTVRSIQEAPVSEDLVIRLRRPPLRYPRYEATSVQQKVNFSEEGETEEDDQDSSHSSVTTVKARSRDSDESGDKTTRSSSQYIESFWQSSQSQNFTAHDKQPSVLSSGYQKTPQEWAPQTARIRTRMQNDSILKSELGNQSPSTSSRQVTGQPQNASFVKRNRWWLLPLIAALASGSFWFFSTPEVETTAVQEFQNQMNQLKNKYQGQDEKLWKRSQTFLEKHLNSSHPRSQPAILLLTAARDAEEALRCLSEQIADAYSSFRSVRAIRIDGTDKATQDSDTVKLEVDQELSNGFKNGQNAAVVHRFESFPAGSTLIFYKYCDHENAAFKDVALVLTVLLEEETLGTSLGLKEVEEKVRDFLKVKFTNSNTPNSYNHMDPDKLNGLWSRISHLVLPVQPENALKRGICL
The target in assay [20] is Alpha-bungarotoxin (Bungarus multicinctus) (UniProt P60615). Put plainly: alpha-bungarotoxin binders on microarray, profiling panel, artefact control for SMM control protein annotation, biochemical, small-molecule microarray, Alexa647 label, 635/667 nm fluorescence (AID 1117). The settings on record: alpha-BTX-A647 binding fluorescence, higher = more signal.
Chain of Alpha-bungarotoxin (Bungarus multicinctus) (P60615 whole entry, looked up): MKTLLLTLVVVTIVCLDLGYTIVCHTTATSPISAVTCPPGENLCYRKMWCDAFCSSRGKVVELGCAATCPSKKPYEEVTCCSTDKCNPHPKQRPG

Regarding `COc1ccc(C(=O)Nc2cccc(CN3C(=O)[C@@]4(O[C@@H](CC(=O)N5CCC[C@H]5CO)[C@H]([Si](C)(C)c5ccc(OC)cc5)[C@H]4C)c4ccccc43)c2)cc1`, the composite z-score is 1.21 in assay [1]; -0.0379 in assay [2]; -0.183 in [3]; 0.43 in assay [5]; 0.744 in [6]; 0.527 in [7]. Moreover, the composite z-score in assay [8] is 0.839; in assay [9], 0.496; in [10] it was 0.182; in [11] it was 0.843; in [13] it was 0.801; in [14], 1.26. Moreover, the composite z-score is 0.78 in assay [15]; -0.0643 in assay [16]; -0.142 in assay [17]; -0.138 in assay [18]; 1.72 in assay [19]; 2.08 in assay [20]. Besides, the z-score in [4] was 1 (inactive); in assay [12] it was -3.13.
On to `COC(=O)[C@@]1(Cc2ccc(F)cc2)[C@H]2c3cc(C(=O)N(C)C)n(CCc4ccc(O)c(O)c4)c3C[C@H]2CN1C(=O)c1ccccc1`, for which the composite z-score in [1] is 0.681; in [2] it was 0.52; in assay [3] it was 0.828; in assay [5], 0.842; in assay [6], -0.292; in [7] it was -0.147. For the same compound, the composite z-score in [8] was -0.439; in [9] it was -0.372; in [10], 0.239; in assay [11], 0.148; in assay [13] it was -0.0362; in assay [14], 0.584. Besides, the composite z-score in assay [15] is 0.813; in assay [16], 0.183; in assay [17], -0.214; in assay [18], 0.2; in assay [19], 1.18; in assay [20], 0.0055. Further, the z-score in assay [4] is 0.692 (inactive); in assay [12], -1.78.
For `O=C(O)[C@H](Cc1ccccc1)n1cc(C2(O)CCCCC2)nn1`, the composite z-score in [1] is -0.0685; in assay [2], -0.201; in assay [3] it was -0.518; in assay [5] it was 0.193; in assay [6], 0.938; in [7], 0.213. Also, the composite z-score in assay [8] is 0.343; in [9], 0.196; in assay [10], -0.0247; in assay [11], 0.792; in [13], 0.678; in [14], -0.259. For the same compound, the composite z-score in assay [15] was -0.691; in [16], -0.263; in [17], 0.527; in [18], -0.0899; in assay [19], 0.281; in assay [20], 0.0396. Besides, the figures for the z-score in assay [4] and in assay [12] were -0.358 (inactive) and -0.96, respectively.
As to `CC(C)(C)N1CC=CC23O[C@@H]4C=CCOC(=O)[C@@H]4[C@H]2C(=O)N(CCO)[C@@H]3C1=O` (stereo not given in full), the composite z-score in assay [1] was 1.75; in assay [2] it was -0.243; in [3], 0.375; in assay [5], -1.05; in assay [6], -1.14; in [7], -0.687. Besides, the composite z-score is -0.955 in assay [8]; -1.44 in [9]; -0.545 in assay [10]; 0.0175 in [11]; -1.37 in [13]; -0.605 in assay [14]. For the same compound, the composite z-score was 0.546 in assay [15]; -0.15 in assay [16]; 0.0136 in assay [17]; -0.364 in assay [18]; -0.843 in assay [19]; -0.7 in assay [20]. The z-score was -0.273 (inactive) in assay [4] and -0.471 in assay [12].
With `CN(C)CCCC[C@@H]1NC(=O)[C@H]2C[C@@H](C(=O)O)[C@@H](c3ccc(O)cc3)N2C1=O`, the composite z-score in assay [1] was found to be 2.03; in [2] it was 2.45; in [3] it was 1.64; in [5], 1.55; in assay [6] it was 1.44; in assay [7], 1.85. Moreover, the composite z-score was found to be 1.53 in assay [8]; 2.03 in assay [9]; 1.98 in assay [10]; 1.55 in assay [11]; 1.62 in assay [13]; 2.44 in [14]. Moreover, the composite z-score in assay [15] was found to be 1.23; in assay [16], 0.866; in assay [17] it was 1.5; in assay [18], 3; in assay [19], 4.54; in [20], 3.2. Further, the z-score in [4] was -1.28 (inactive); in assay [12], -0.0575.
With `CC1CC/C=C\[C@H]2OC34C=CCN(CCN5CCOCC5)C(=O)[C@H]3N(CCCO)C(=O)[C@@H]4C2C(=O)O1` (stereo not given in full), the composite z-score in assay [1] was 0.367; in [2] it was -0.399; in assay [3], -0.141; in assay [5] it was -0.188; in assay [6], -0.0682; in assay [7] it was -0.555. Further, the composite z-score in assay [8] is -0.59; in assay [9] it was -0.235; in assay [10], 1.39; in assay [11] it was -0.591; in assay [13], -0.573; in assay [14], -0.589. Moreover, the composite z-score in [15] is -0.565; in assay [16], -0.192; in assay [17] it was -0.214; in [18], 0.144; in assay [19], -0.181; in assay [20], -1.02. Also, the results for the z-score in assay [4] and in [12] were 0.316 (inactive) and -0.945, respectively.

The values are drawn from PubChem BioAssay.
